# PubChem BioAssay
# Unmarked numbers belong to inactive results. Calls of active or inactive are those of the source.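 The calls were made as follows: active = thallium flux through the channel raised or lowered by more than 3 SD from vehicle-only wells, actives on both sides; inactive = the rest.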
# How the values were obtained:
# Experiment in all cases: modulators of BK channel variants, profiling panel, selectivity assay, cell-based, U2OS BacMam, thallium flux, beta subunits (AID 1259406);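 also: initial slope of Thallos dye fluorescence rise after thallium is added; log ratio against the mean of 0.3% DMSO vehicle wells on the same plate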
# F380Y = conditions: at 30 µM
# F380Y/beta1 = conditions: at 30 µM
# F380Y/beta2Delta = conditions: at 30 µM
# F380Y/beta4 = conditions: at 30 µM
# [1] = molecular target: Calcium-activated potassium channel subunit alpha-1 (Homo sapiens) + Leucine-rich repeat-containing protein 26 (Homo sapiens) (UniProt Q12791+Q2I0M4); conditions: F380Y/Slo1WT/gamma1, at 30 µM
# R275C = conditions: at 30 µM
# R275C/beta1 = conditions: at 30 µM
# R275C/beta2Delta = conditions: at 30 µM
# R275C/beta4 = conditions: at 30 µM
# R275C/Slo1WT/beta2 = conditions: at 30 µM
# Calcium-activated potassium channel subunit alpha-1 (Homo sapiens) + Leucine-rich repeat-containing protein 26 (Homo sapiens), sequence (Q2I0M4 whole entry, looked up, one chain of several): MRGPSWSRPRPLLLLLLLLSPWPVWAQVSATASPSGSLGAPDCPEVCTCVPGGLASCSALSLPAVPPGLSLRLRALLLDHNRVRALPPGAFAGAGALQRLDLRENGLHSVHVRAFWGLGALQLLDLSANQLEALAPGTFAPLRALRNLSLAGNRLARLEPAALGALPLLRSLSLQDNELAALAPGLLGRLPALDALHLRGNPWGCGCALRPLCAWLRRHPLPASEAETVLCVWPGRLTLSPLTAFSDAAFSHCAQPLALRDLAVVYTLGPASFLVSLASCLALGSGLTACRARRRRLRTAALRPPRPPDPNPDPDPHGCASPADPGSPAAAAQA
Compound,log fold change Tl+ flux (F380Y),log fold change Tl+ flux (F380Y/beta1),log fold change Tl+ flux (F380Y/beta2Delta),log fold change Tl+ flux (F380Y/beta4),log fold change Tl+ flux [1],log fold change Tl+ flux (R275C),log fold change Tl+ flux (R275C/beta1),log fold change Tl+ flux (R275C/beta2Delta),log fold change Tl+ flux (R275C/beta4),log fold change Tl+ flux (R275C/Slo1WT/beta2)
CCOC(=O)Cn1c(-c2c(Cl)cccc2Cl)noc1=O,0.00248,-0.00728,-0.0091,-0.00368,-0.0669,0.0179,-0.00444,0.0184,-0.018,0.00072
COC(=O)c1cncc(Br)c1,-0.0118,0.012,0.0106,-0.0443,-0.0357,-0.0441,-0.0547,-0.0215,-0.021,-0.0413
O=C(ON(C(=O)c1ccc(F)cc1)C1C2CC3CC(C2)CC1C3)c1ccc(F)cc1 (stereo not given),0.0231,-0.0234,0.00474,0.0374,0.0901,0.0436,-0.0159,0.00798,0.0539,0.0295
O=C1c2ccccc2NC(c2cc(Cl)cc(Cl)c2O)N1Cc1cccnc1 (stereo not given),0.0629,0.0897 (active),0.0333,0.104 (active),0.0598,0.00967,0.0327,0.0578,0.0953 (active),-0.0554
COC(=O)c1cnn(C(=O)Nc2c(C)cccc2C)c1C(OC)OC,-0.0549,-0.00196,-0.0264,-0.029,0.033,0.02,-0.0504,-0.0443,0.00703,0.00968
Cn1cnc2cccc(F)c2c1=N,-0.0259,0.000586,-0.0156,0.0474,0.038,0.0169,0.0241,-0.00275,0.00326,0.0172
CCOC(=O)c1cnn(C(=O)c2ccc(-n3c(C)ccc3C)cc2)c1N,-0.0269,-0.0106,-0.0157,-0.067,0.00537,-0.0135,-0.0219,0.0233,-0.00435,0.0525
O=c1n(-c2ccccc2)c(=O)n2n1C1CCC2C1,-0.0367,-0.0272,-0.00637,0.0475,-0.00381,0.0483,0.0201,0.00605,-0.0283,0.0498
Cc1ccccc1S(=O)(=O)NCc1ccc(N2CCN(C)CC2)cc1,-0.0156,-0.00969,0.0214,0.0231,0.0153,-0.00175,0.0272,0.0013,0.0244,-0.0187
COC(=O)c1sc(-c2ccc(Cl)cc2)cc1NC(=O)c1ccc2nsnc2c1,0.0226,0.0354,0.0206,0.0283,0.00872,0.0185,-0.00968,-0.0231,-0.00956,0.0403
OC(Cc1ccccc1)(c1ccccc1)c1ccccc1N=Cc1ccc2c(c1)OCO2 (stereo not given),0.00821,0.0126,-0.0347,-0.0765,-0.0874,-0.0385,-0.0387,-0.0661,-0.00775,-0.0302
Cc1onc(-c2c(Cl)cccc2Cl)c1C1=NCCO1,-0.0274,-0.0222,-0.0541,-0.0118,-0.0114,-0.0117,-0.0507,-0.0377,0.0277,-0.00731
O=C(Cn1ccc(C(F)(F)F)n1)c1ccc(Cl)cc1,0.0102,0.0189,-0.0159,0.0229,-0.00441,0.00925,0.0122,-0.0132,0.0276,0.0269
O=C(Nc1ccc(F)cc1)N1CCN(Cc2ccccc2)CC1,0.0438,0.00516,0.00491,0.032,0.0285,0.0233,0.0689,-0.00966,0.0882 (active),0.000608
CN(C1CCCCC1)S(=O)(=O)c1cccs1,-0.0928,-0.00759,-0.0383,0.000313,-0.00414,-0.0438,-0.00595,-0.0535,-0.025,0.0321
O=S1(=O)CC(N2CCOCC2)c2ccccc21 (stereo not given),-0.0264,-0.00462,0.0333,0.00745,0.00701,-0.00299,0.0226,0.00722,0.00198,-0.0351
O=C(c1ccccc1)c1c(Cl)cc(C(F)(F)F)cc1Cl,-0.0258,0.0352,0.0614,0.0559,0.0324,0.00162,0.0087,0.0434,0.000317,0.0159
O=S(=O)(NCc1ccc2c(c1)CCO2)c1cccs1,-0.0321,-0.0222,-0.0113,-0.00792,-0.0976,-0.0104,-0.072,-0.0692,-0.0665,-0.0508
Cc1ccc(C(=O)Cn2cc([N+](=O)[O-])nc2C)cc1,-0.00237,-0.0164,0.0463,-0.00425,-0.043,0.00593,0.0164,-0.0174,0.0383,0.0674
O=S(=O)(c1ccc(N2CCOCC2)nc1)N1CCN(c2c(Cl)cncc2Cl)CC1,0.0448,-0.00781,0.0236,-0.00865,-0.039,0.00433,0.0279,0.0194,-0.0287,0.00545
Cc1ccc(S(C)(=O)=NC(=O)c2ccc(-c3cc(C(F)(F)F)nn3C)s2)cc1 (stereo not given),-0.000678,0.0247,-0.011,0.0284,0.0389,-0.0362,0.013,0.015,0.00574,0.0204
COc1cc(C(=O)Nc2ccccc2C(=O)NCCc2ccccn2)cc(OC)c1OC,7.8e-05,0.0128,0.0219,0.0635,0.037,0.0306,0.0367,0.0116,-0.0253,0.0509
COc1ccc2c(OC(C)=O)coc2c1,0.00358,-0.0482,-0.00847,-0.0157,-0.0163,0.00531,-0.00826,0.012,0.0182,-0.00513
O=C(CCN1CCOCC1)Nc1cc(Cl)cc(Cl)c1,0.0457,0.0335,0.00661,0.024,-0.0241,0.0216,0.0618,0.0272,0.0419,-0.0333
